Results from PubChem BioAssay (NCATS).
Where “and” joins values, the source holds several entries; their conditions need not be identical. Identical values can stand only once. Results filed as inconclusive are left out. Calls of active or inactive are those of the source. Unless noted, the call rests on the fitted dose curve.

Key:
[1] = qHTS assay for small molecule antagonists of peroxisome proliferator-activated receptor delta signaling (AID 588535; active means well fitted inhibition curve with a large enough effect in the signal ratio, with a control signal flat, not every such curve was filed as active; the % refers to the signal ratio;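 on max response: cells co-treated with a PPAR-delta agonist as stimulator during compound exposure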); details: HEK293T PPARd-UAS-bla, beta-lactamase FRET ratio, 18 h; 460 nm channel
In short: (§1)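 Titrations were run on PPAR-delta-UAS-bla HEK293T cells in charcoal/dextran-stripped serum, incubated 18 h at 37 C. CCF4 fluorescence (460/530 nm) after 2 h RT; Hill equation yields IC50 and maximal response.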

[2] = target: Peroxisome proliferator-activated receptor delta (Homo sapiens) (UniProt Q03181); test: as above; details: HEK293T PPARd-UAS-bla, beta-lactamase FRET ratio, 18 h; series mostly up to 76.7 µM
Chain of Peroxisome proliferator-activated receptor delta (Homo sapiens) (Q03181 whole entry, looked up): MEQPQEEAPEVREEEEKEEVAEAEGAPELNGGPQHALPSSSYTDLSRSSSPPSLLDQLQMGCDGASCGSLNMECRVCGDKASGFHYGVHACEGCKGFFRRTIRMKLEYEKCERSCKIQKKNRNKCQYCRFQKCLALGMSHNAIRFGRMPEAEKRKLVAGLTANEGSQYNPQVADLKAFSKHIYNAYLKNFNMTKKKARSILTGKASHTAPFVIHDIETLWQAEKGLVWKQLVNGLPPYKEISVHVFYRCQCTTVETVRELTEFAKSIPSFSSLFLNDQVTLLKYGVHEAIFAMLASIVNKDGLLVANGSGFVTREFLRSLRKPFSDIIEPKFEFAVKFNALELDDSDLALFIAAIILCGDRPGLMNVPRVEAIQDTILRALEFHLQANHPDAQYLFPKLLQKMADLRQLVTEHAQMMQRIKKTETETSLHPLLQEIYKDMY
In short: as §1

[3] = target: Peroxisome proliferator-activated receptor gamma (Homo sapiens) (UniProt P37231); test: qHTS assay for small molecule agonists of peroxisome proliferator-activated receptor gamma signaling (AID 588536; active means well fitted curve in the direction sought with a large enough effect in the signal ratio, with a control signal flat, not every such curve was filed as active; the % refers to the signal ratio;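 further: 0% = DMSO basal wells and 100% = rosiglitazone at 2 µM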); details: HEK293 PPARg-UAS-bla, beta-lactamase ratio, 16 h, percent of rosiglitazone response, DMSO as zero; series mostly up to 76.7 µM
Chain of Peroxisome proliferator-activated receptor gamma (Homo sapiens) (P37231 whole entry, looked up): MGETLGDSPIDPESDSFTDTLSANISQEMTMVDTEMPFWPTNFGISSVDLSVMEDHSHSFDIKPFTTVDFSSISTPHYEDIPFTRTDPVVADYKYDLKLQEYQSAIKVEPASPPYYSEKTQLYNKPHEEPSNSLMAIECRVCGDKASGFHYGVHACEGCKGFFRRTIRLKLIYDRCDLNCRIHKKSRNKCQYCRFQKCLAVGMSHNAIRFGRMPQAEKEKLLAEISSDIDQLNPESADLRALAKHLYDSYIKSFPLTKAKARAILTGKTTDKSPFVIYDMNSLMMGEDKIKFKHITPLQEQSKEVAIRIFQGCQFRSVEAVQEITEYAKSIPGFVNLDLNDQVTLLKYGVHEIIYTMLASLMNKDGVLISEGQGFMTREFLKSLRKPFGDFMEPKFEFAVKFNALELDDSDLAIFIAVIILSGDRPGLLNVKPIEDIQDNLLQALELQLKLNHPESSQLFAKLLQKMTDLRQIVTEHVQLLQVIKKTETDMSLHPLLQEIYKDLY
In short: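 Using GeneBLAzer HEK293 cells, response was quantified by CCF4 fluorescence and normalized between basal DMSO (0%) and rosiglitazone 2 uM (100%); curves yielded half-maximal stimulation concentration and efficacy.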

[4] = target: Peroxisome proliferator-activated receptor gamma (Homo sapiens) (UniProt P37231); test: qHTS assay for small molecule antagonists of peroxisome proliferator-activated receptor gamma signaling (AID 588537; active means well fitted inhibition curve with a large enough effect in the signal ratio, with a control signal flat, not every such curve was filed as active; the % refers to the signal ratio;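 further: reporter cells co-stimulated with 50 nM rosiglitazone agonist during compound treatment; % of control where 0% means no effect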); details: HEK293 PPARg-UAS-bla, beta-lactamase ratio, antagonist mode; series mostly up to 76.8 µM
In short: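 Antagonist-mode β-lactamase reporter screen run as a titration series. HEK293 PPARγ-UAS-bla cells are stimulated with rosiglitazone (50 nM final) for 16 h, then CCF4 is read at 460/530 nm. Data are scaled between DMSO and rosiglitazone and fitted to the Hill equation.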

[5] = target: Vitamin D3 receptor (Homo sapiens) (UniProt P11473); test: qHTS assay for small molecule antagonists of vitamin D receptor signaling (AID 588541); details: HEK293T VDR-UAS-bla, beta-lactamase ratio, antagonist mode; series mostly up to 76.7 µM;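 further: receptor activated by calcitriol during compound treatment; on the % scale 0 is the no-effect control and ±100 the full control effect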
Chain of Vitamin D3 receptor (Homo sapiens) (P11473 whole entry, looked up): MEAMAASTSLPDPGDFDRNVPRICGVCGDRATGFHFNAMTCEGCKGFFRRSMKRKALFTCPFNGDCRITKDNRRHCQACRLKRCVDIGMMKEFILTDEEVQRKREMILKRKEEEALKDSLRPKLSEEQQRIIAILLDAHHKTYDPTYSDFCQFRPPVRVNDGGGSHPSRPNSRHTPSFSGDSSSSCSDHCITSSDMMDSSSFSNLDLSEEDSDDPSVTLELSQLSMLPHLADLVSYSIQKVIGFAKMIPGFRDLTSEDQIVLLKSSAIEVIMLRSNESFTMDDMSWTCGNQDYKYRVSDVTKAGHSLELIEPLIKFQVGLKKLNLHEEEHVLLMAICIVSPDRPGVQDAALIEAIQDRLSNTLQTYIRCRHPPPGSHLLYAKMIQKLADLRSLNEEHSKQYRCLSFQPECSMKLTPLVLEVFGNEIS
In short: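 Antagonist-mode beta-lactamase reporter assay: HEK293T VDR-UAS-bla cells were exposed to titrated compound alongside 1-alpha,25-dihydroxyvitamin D3 at 3 nM final for 16 h. Values were normalized to the 50 nM agonist control and DMSO basal, with IC50 and efficacy from Hill equation fits.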

[6] = qHTS assay for small molecule agonists of retinoid X receptor alpha signaling (AID 588544); details: HEK293T RXRa-UAS-bla, beta-lactamase reporter, 18 h; 530 nm emission;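 on activation: 0% = DMSO basal wells and 100% = reference agonist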
[7] = target: Retinoic acid receptor RXR-alpha (Homo sapiens) (UniProt P19793); test: as above; details: HEK293T RXRa-UAS-bla, beta-lactamase reporter, 18 h; series mostly up to 76.7 µM
Chain of Retinoic acid receptor RXR-alpha (Homo sapiens) (P19793 whole entry, looked up): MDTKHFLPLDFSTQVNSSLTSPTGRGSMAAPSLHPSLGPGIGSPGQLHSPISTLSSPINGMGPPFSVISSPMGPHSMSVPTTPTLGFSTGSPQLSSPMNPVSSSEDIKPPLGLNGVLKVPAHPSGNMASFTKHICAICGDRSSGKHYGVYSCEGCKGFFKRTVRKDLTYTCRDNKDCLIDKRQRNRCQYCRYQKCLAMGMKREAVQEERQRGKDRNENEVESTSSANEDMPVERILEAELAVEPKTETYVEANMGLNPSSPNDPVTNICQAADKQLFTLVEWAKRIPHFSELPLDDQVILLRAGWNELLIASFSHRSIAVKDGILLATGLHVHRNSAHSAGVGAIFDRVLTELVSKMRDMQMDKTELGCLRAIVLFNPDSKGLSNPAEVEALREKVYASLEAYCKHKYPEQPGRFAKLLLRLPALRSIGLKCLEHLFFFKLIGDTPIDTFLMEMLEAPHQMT

[8] = target: Thyroid hormone receptor beta (Homo sapiens) (UniProt P10828); test: qHTS assay for small molecule agonists of thyroid hormone receptor beta signaling (AID 588545); details: TR-UAS-bla GripTite HEK 293, beta-lactamase ratio, agonist mode, 18 h, percent of T3 response, DMSO as zero; series mostly up to 76.7 µM;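 further: 0% = DMSO only and 100% = 10 nM T3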
Chain of Thyroid hormone receptor beta (Homo sapiens) (P10828 whole entry, looked up): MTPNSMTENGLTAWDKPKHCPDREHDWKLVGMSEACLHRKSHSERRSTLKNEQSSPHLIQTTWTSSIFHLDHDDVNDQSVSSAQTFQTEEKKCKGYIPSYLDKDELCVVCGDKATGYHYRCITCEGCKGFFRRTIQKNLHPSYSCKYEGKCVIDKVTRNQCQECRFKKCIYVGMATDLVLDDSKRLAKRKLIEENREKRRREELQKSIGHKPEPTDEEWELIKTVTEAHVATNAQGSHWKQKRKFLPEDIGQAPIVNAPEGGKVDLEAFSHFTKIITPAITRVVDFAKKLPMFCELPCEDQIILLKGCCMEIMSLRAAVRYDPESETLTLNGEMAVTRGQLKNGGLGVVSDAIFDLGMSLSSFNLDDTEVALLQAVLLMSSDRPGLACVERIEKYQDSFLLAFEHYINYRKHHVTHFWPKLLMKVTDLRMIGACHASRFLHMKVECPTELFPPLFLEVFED
In short: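 Efficacy and EC50 values derive from Hill fits of qHTS titration data, normalized to 10 nM T3 and DMSO-only wells. HEK 293 reporter cells were stimulated for 18 hrs at 37 C, with beta-lactamase activity measured by CCF4 fluorescence.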

[9] = qHTS assay for small molecule antagonists of retinoid X receptor alpha signaling (AID 588546; active means well fitted inhibition curve with a large enough effect in the signal ratio, with a control signal flat, not every such curve was filed as active; the % refers to the signal ratio;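 further: cells stimulated with 9-cis-retinoic acid as agonist; on the % scale 0 is the no-effect control and ±100 the full control effect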); details: HEK293T RXRa-UAS-bla, beta-lactamase ratio, antagonist mode; measured here: W530 green channel, cytotoxicity proxy
In short: (§2)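 Beta-lactamase reporter inhibition, read as CCF4 fluorescence ratio (ex 405, em 460/530 nm) after 2 h at RT. HEK293T UAS-bla cells, 2500/well, were stimulated with 9-cis-RA at 500 or 100 nM final alongside test compound for 18 h at 37 C.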

[10] = target: Retinoic acid receptor RXR-alpha (Homo sapiens) (UniProt P19793); test: as above; details: HEK293T RXRa-UAS-bla, beta-lactamase ratio, antagonist mode
In short: as §2

[11] = target: Thyroid hormone receptor beta (Homo sapiens) (UniProt P10828); test: qHTS assay for small molecule antagonists of thyroid hormone receptor beta signaling (AID 588547; active means well fitted inhibition curve with a large enough effect in the signal ratio, with a control signal flat, not every such curve was filed as active; the % refers to the signal ratio;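 further: cells stimulated with 0.4 nM T3 agonist during compound exposure; on the % scale 0 is the no-effect control and ±100 the full control effect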); details: TR-UAS-bla HEK293, beta-lactamase ratio, antagonist mode, 18 h
In short: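 Inhibition of T3-driven (0.4nM final) beta-lactamase reporter activity was measured over 0.59 nM to 92 uM compound after 18 h at 37 C. The cells were GripTite HEK293 TR-UAS-bla in charcoal/dextran-stripped serum, with CCF4 ratio read-out and IC50 from Hill fits.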

[12] = target: Voltage-gated inwardly rectifying potassium channel KCNH2 (Homo sapiens) (UniProt Q12809); test: qHTS Assay for Small Molecule Inhibitors of the Human hERG Channel Activity (AID 588834; active means well fitted inhibition curve with a large enough effect;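 further: top concentration of the series differs between compounds; on the % scale 0 is the no-effect control and ±100 the full control effect; lower thallium flux fluorescence means stronger hERG block; nearly all actives have a fitted effect of over 50% in size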); details: U2OS BacMam hERG, FluxOR thallium flux fluorescence; series mostly up to 92.2 µM
Chain of Voltage-gated inwardly rectifying potassium channel KCNH2 (Homo sapiens) (Q12809 whole entry, looked up): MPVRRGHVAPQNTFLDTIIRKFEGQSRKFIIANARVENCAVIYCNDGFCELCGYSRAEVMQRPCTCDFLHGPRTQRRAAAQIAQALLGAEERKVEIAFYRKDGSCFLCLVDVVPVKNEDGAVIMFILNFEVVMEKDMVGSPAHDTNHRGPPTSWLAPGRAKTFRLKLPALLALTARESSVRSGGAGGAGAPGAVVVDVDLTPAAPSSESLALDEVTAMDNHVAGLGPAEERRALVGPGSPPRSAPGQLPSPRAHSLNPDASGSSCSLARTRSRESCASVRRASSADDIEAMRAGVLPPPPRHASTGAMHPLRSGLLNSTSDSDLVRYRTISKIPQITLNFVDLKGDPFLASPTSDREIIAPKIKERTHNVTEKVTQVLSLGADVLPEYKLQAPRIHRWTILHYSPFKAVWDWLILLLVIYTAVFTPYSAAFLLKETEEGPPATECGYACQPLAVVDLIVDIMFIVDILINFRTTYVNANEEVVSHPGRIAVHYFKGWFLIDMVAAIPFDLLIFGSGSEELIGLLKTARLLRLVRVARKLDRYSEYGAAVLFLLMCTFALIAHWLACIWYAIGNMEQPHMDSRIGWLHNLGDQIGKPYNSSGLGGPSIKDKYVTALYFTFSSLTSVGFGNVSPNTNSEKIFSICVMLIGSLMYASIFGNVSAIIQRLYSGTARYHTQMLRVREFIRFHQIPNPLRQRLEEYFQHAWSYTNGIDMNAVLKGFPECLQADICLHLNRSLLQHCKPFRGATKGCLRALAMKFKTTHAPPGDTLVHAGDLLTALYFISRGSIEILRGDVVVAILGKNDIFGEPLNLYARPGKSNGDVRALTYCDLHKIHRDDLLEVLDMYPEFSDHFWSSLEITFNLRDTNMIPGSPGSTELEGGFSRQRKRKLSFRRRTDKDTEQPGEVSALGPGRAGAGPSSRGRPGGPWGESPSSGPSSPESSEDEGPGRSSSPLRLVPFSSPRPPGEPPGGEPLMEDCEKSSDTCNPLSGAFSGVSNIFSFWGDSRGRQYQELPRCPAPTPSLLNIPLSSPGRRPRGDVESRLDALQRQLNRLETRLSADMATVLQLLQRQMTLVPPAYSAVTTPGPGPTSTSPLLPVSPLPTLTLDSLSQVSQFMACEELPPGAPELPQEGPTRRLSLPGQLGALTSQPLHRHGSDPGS
In short: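 hERG block measured as reduced thallium-dye (FluxOR) fluorescence after stimulation buffer addition, read over 2 min. Cells were hERG-BacMam-transduced U2OS exposed to compound ~10 min […]; concentration-response fitted with Hill equation for AC50.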

[13] = qHTS assay for small molecule activators of the p53 signaling pathway (AID 651743; active means well fitted activation curve with a large enough effect in the signal ratio, not every such curve was filed as active; the % refers to the signal ratio; further: % of control where 0% means no effect); details: HCT-116 p53RE-bla, beta-lactamase FRET ratio, 16 h; stronger effect = higher value
In short: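 After 16 hours compound treatment at 37 C, HCT-116 cells stably expressing p53RE-driven beta-lactamase were loaded with LiveBLAzer B/G FRET substrate for 2 hours at room temperature. Fluorescence intensity served as the p53 activation read-out.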

[14] = qHTS assay for small molecule activators of the nuclear factor-kappa B (NF-kB) signaling pathway (AID 651749; active means well fitted activation curve with a large enough effect in the signal ratio; the % refers to the signal ratio; further: % of control where 0% means no effect); details: NF-kB-bla ME-180 cells, beta-lactamase FRET ratio, 16 h; stronger effect = higher value
In short: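 Activation measured after 16 hr compound treatment at 37C, 5% CO2, of 2,000 ME-180 cells/well stably expressing an NF-kB response element–driven beta-lactamase reporter, via FRET-disruption fluorescence.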

[15] = qHTS assay for small molecule disruptors of the mitochondrial membrane potential - 1 hr assay (AID 651754); details: series mostly up to 92.2 µM; further: on the % scale 0 is the no-effect control and ±100 the full control effect; nearly all actives have a fitted effect of over 35% in size
In short: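 Mitochondrial potential in living HepG2 cells after 1 hr compound treatment at 37C was read with Mito-MPS dye added for a further 30 min. Red aggregate and green monomer fluorescence were measured; loss of potential leaves dye as cytoplasmic monomers.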

[16] = target: Glucocorticoid receptor (Homo sapiens) (UniProt P04150); test: qHTS assay for small molecule antagonists of glucocorticoid receptor signaling (AID 588533; active means well fitted inhibition curve with a large enough effect in the signal ratio, with a control signal flat, not every such curve was filed as active; the % refers to the signal ratio;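 further: cells stimulated with 2 nM dexamethasone as agonist; on the % scale 0 is the no-effect control and ±100 the full control effect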); details: HeLa MMTV-bla, GRE beta-lactamase ratio, antagonist mode, 18 h; series mostly up to 76.8 µM
Chain of Glucocorticoid receptor (Homo sapiens) (P04150 whole entry, looked up): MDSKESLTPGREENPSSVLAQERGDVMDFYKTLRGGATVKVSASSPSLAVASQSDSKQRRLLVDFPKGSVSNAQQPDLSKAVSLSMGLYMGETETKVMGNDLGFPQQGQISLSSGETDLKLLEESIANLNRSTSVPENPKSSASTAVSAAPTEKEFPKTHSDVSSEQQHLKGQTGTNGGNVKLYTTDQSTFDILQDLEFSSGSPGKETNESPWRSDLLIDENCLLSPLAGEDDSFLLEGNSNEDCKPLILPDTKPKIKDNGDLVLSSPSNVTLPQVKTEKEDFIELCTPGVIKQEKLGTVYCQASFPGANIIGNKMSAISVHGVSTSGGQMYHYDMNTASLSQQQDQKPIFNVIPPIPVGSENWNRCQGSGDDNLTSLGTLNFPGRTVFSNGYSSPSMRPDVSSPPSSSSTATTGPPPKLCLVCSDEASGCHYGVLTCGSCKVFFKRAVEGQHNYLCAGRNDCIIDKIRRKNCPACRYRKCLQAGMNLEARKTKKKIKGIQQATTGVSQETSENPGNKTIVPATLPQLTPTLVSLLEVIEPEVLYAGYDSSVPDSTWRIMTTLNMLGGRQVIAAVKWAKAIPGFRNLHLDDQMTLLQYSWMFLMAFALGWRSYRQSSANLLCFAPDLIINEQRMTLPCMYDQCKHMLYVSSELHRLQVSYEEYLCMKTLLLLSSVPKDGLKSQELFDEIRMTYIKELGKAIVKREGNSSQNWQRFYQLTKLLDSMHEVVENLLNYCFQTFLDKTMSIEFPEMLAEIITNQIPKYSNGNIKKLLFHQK
In short: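 Antagonist-mode qHTS: compound titrations added to GRE-bla HeLa cells, then dexamethasone 2 nM final; 18 h, 37 C. CCF4 FRET fluorescence normalized to dexamethasone and DMSO; IC50 from Hill fit.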

[17] = target: Vitamin D3 receptor (Homo sapiens) (UniProt P11473); test: qHTS assay for small molecule agonists of vitamin D receptor signaling (AID 588543); details: HEK293T VDR-UAS-bla, beta-lactamase ratio, 16 h; series mostly up to 76.8 µM;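 further: 0% = DMSO basal and 100% = reference agonist control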
In short: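 Agonist-mode beta-lactamase reporter: HEK293T VDR-UAS-bla cells in charcoal-stripped 2% FBS, compound series 16 h 37 C, CCF4 2 h RT. EC50 from Hill fit, scaled against DMSO and 50 nM calcitriol control.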

[18] = qHTS assay for small molecule agonists of the antioxidant response element (ARE) signaling pathway (AID 651741; active means well fitted activation curve with a large enough effect in the signal ratio; the % refers to the signal ratio; further: % of control where 0% means no effect); details: HepG2 ARE-bla reporter, beta-lactamase FRET ratio, 16 h; series mostly up to 96 µM
In short: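 Beta-lactamase reporter under ARE control in HepG2 cells, 2,000 per well, was induced by 16 h compound treatment at 37 C. Read-out was fluorescence from LiveBLAzer B/G FRET substrate after 2 h at room temperature.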

CCOc1cccc(N)c1
5.53%: max response [9]
inactive: Potency [2] | outcome [3] | outcome [4] | outcome [5] | outcome [7] | outcome [8] | max response [10] -4.73% | activity change % (negative = inhibition) [11] -0.0909% | Potency [12] | activation [13] 0.42% | activation [14] -0.866% | Potency [15]
-10.6%: max response [1]
-8.66%: max response [6]

COC(=O)c1ccccc1
19.3%: max response [1]
-5.14%: max response [9]
0.622%: max response [6]
inactive: Potency [2] | outcome [3] | outcome [4] | outcome [5] | outcome [7] | max response [10] 4.4% | activity change % (negative = inhibition) [11] -7.56% | Potency [12] | activation [13] 7.4% | activation [14] 1.41%

Cc1ccc2ccccc2c1[N+](=O)[O-]
-7.86%: max response [6]
0.642%: max response [9]
inactive: outcome [16] | outcome [3] | outcome [4] | outcome [5] | outcome [17] | outcome [7] | max response [10] 2.75% | activity change % (negative = inhibition) [11] -6.91% | Potency [12] | activation [13] 0.53% | activation [14] 0.793% | Potency [15]

BrC(Br)C(Br)Br
-6.63%: max response [9]
inactive: Potency [2] | outcome [3] | outcome [4] | outcome [5] | outcome [7] | outcome [8] | max response [10] -0.43% | activity change % (negative = inhibition) [11] 0.66% | Potency [12] | activation [13] -2.69% | activation [14] 2.53% | Potency [15]
-3.11%: max response [1]
-10.8%: max response [6]

CCOc1ccccc1N
0.0722%: max response [6]
inactive: outcome [16] | outcome [3] | outcome [5] | outcome [17] | outcome [7] | outcome [8] | max response [10] 20.5% | activity change % (negative = inhibition) [11] -11.6% | Potency [12] | Potency [18] | activation [13] -1.62% | activation [14] -1.4% | Potency [15]
-5.65%: max response [9]

Nc1nc(CC(=O)O)cs1
inactive: outcome [16] | outcome [3] | outcome [4] | outcome [17] | outcome [7] | outcome [8] | max response [10] -13.3% | activity change % (negative = inhibition) [11] 1.64% | Potency [12] | Potency [18] | activation [13] -1.45%
-4.19%: max response [6]
-14%: max response [9]

CC(=O)OC(C)=O
-8.16%: max response [9]
inactive: outcome [16] | outcome [3] | outcome [4] | outcome [5] | outcome [17] | outcome [7] | outcome [8] | max response [10] 5.52% | activity change % (negative = inhibition) [11] 16.3% | Potency [12] | Potency [18] | activation [13] 1.52% | activation [14] -1.18% | Potency [15]
-0.73%: max response [6]

Nc1cc([N+](=O)[O-])ccc1C(=O)O
-33% and 11%: max response [1]
8.72% and -23.6%: max response [6]
-12.5% and -8.81%: max response [9]
inactive: Potency [2] | outcome [3] | outcome [4] | outcome [5] | outcome [17] | outcome [7] | outcome [8] | max response [10] 19.8% and -9.41% | activity change % (negative = inhibition) [11] 7.18% and -9.31% | Potency [12] | Potency [18] | activation [13] -3.96% and 3.5%

Cc1ccc(C)cc1
-6.14%: max response [9]
-6.55%: max response [1]
4.64%: max response [6]
inactive: outcome [16] | Potency [2] | outcome [5] | outcome [17] | outcome [7] | max response [10] 34.4% | activity change % (negative = inhibition) [11] 2.43% | Potency [12] | Potency [18] | activation [13] -3.21%

CCNc1ccccc1
inactive: Potency [2] | outcome [3] | outcome [4] | outcome [5] | outcome [17] | outcome [7] | outcome [8] | activity change % (negative = inhibition) [11] -13.9% | Potency [12] | activation [13] -2.34% | Potency [15]
13.4%: max response [1]
-5.14%: max response [6]

CCOC(=O)OCC
10.9%: max response [9]
-14.7%: max response [6]
inactive: outcome [16] | outcome [3] | outcome [4] | outcome [5] | outcome [17] | outcome [7] | max response [10] -0.211% | activity change % (negative = inhibition) [11] 5.41% | Potency [12] | Potency [18] | activation [14] -0.0369%

NCCCCCCN
1.96%: max response [6]
-19.3%: max response [1]
-3.24%: max response [9]
inactive: Potency [2] | outcome [3] | outcome [4] | outcome [5] | outcome [7] | outcome [8] | max response [10] 17.1% | Potency [12] | Potency [18] | activation [13] -1.12% | activation [14] -0.106% | Potency [15]

CCC(C)(C)C
-12.5%: max response [9]
7.52%: max response [6]
inactive: outcome [16] | outcome [3] | outcome [5] | outcome [7] | max response [10] 11.7% | activity change % (negative = inhibition) [11] -4.13% | Potency [12] | Potency [18] | activation [13] -0.874% | Potency [15]

O=Cc1ccc(Cl)cc1
inactive: Potency [2] | outcome [3] | outcome [4] | outcome [5] | outcome [17] | outcome [7] | outcome [8] | max response [10] -5.61% | Potency [12] | activation [13] -0.245% | Potency [15]
-0.849%: max response [9]
7.54%: max response [1]
-8%: max response [6]

CCOC(=O)C(C)C(C)=O (stereo not drawn)
inactive: outcome [16] | outcome [7] | outcome [8] | activity change % (negative = inhibition) [11] 2.26% | Potency [12] | activation [13] 6.52% | Potency [15]
-14.3%: max response [6]

Cc1nc2ccc(Cl)cc2[nH]1
-9.52%: max response [9]
-24.2%: max response [6]
inactive: outcome [16] | outcome [3] | outcome [4] | outcome [5] | outcome [17] | outcome [7] | max response [10] -12.1% | activity change % (negative = inhibition) [11] 9.04% | Potency [12] | Potency [18] | activation [13] -1.34% | Potency [15]
